A short description of assay [1]: Cell Viability - LYMP2-012 (AID 982).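 Further: cellular ATP by luciferase luminescence where a drop means cytotoxicity; cells exposed to compound for one day before reading; 0% = DMSO only and full loss = 92 µM tetraoctylammonium bromide; nearly all actives have a fitted effect of over 55% in size.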
A short description of assay [2]: Cell Viability - LYMP2-014 (AID 983).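 Further: series mostly up to about 92 µM; cells exposed to compound for 24 h at 37 °C; plate controls were DMSO only for no effect and 92 µM tetraoctylammonium bromide for full effect; nearly all actives have a fitted effect of over 50% in size.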 In short, it runs like this:
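Cells are plated at 2500/well and left 5 hr at 37 C. Compounds are added across a concentration range and incubated 24 hr at 37 C in complete medium. CellTiter-Glo is added, and luminescence is read after 30 min at room temperature.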

Assay [3] is described as follows: Cell Viability - LYMP2-016 (AID 984).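 Further: cells exposed to compound for 24 hours at 37 °C; on the % scale 0 is the no-effect control and ±100 the full control effect; nearly all actives have a fitted effect of over 55% in size.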 In short, it runs like this:
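qHTS, 1536-well: 2500 LYMP2-016 cells/well, 5 hr 37 C, compound added, 24 hr 37 C, CellTiter-Glo 30 min RT, luminescence. Tetraoctylammonium bromide positive control. AC50 via Hill fit.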

Assay [4] can be described thus: Cell Viability - LYMP2-018 (AID 985).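 Further: compound exposure lasted 24 hr at 37 °C; plate controls were DMSO only for no effect and tetraoctylammonium bromide at 92 µM for full effect; nearly all actives have a fitted effect of over 50% in size.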 In short, it runs like this: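 Seed 2500 lymphoblastoid cells per well, incubate 5 hr at 37 C, add compound and incubate 24 hr at 37 C, add CellTiter-Glo, wait 30 min at room temperature, then read luminescence.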
A short description of assay [5]: Cell Viability - LYMP2-020 (AID 986).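 Further: series mostly up to about 92 µM; cells exposed to compound for 24 h at 37 °C; plate controls were DMSO only for no effect and tetraoctylammonium bromide at 92 µM for full effect; nearly all actives have a fitted effect of over 55% in size.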 In short, it runs like this:
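Seed 2500 cells per well and incubate 5 hr at 37 C. Add compounds at a concentration series and incubate 24 hr at 37 C. Add CellTiter-Glo, wait 30 min at RT, read luminescence, and fit a Hill curve for AC50.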

Assay [6] can be described thus: Cell Viability - LYMP2-022 (AID 987).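 Further: 0% = DMSO alone and full effect = tetraoctylammonium bromide at 92 µM; nearly all actives have a fitted effect of over 55% in size.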 In short, it runs like this: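 Cells were seeded at 2500 per well, rested 5 hr at 37 C, and treated with titrated compounds for 24 hr at 37 C. Cellular ATP was then quantified by luciferase luminescence, and AC50 values were derived from Hill-modelled concentration-response curves.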
Assay [7] can be described thus: Cell Viability - LYMP2-024 (AID 988).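 Further: plate controls were DMSO only for no effect and 92 µM tetraoctylammonium bromide for full effect; nearly all actives have a fitted effect of over 60% in size.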 In short, it runs like this:
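qHTS cytotoxicity, human lymphoblastoid line, complete medium; 24 h cpd treatment, 37 C; CellTiter-Glo ATP luminescence readout; tetraoctylammonium bromide positive control; AC50 via Hill fit.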

Assay [8] is described as follows: Cell Viability - LYMP2-026 (AID 989).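 Further: cells exposed to compound for 24 h at 37 °C; on the % scale 0 is the no-effect control and ±100 the full control effect; nearly all actives have a fitted effect of over 50% in size.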 In short, it runs like this:
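Cells are seeded at 2500 per well and held 5 hr at 37 C. Compounds are added in concentration series for 24 hr, then CellTiter-Glo reagent is applied and luminescence read.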

Assay [9] is described as follows: Cell Viability - LYMP1-002 - Assay at 24 hr (AID 993). Further: on the % scale 0 is the no-effect control and ±100 the full control effect. In short, it runs like this: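 Acute toxicity is measured as concentration-dependent loss of cellular ATP in a human lymphoblastoid line (Coriell LYMP1-002) after 24 h treatment in complete medium. ATP is quantified by luciferase luminescence and AC50 derived by Hill modelling.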
Assay [10] can be described thus: Cell Viability - LYMP1-002 - Assay at 40 hr (AID 994).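 Further: 0% = DMSO only and full inhibition = 92 µM tetraoctylammonium bromide; nearly all actives have a fitted effect of over 60% in size.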 In short, it runs like this: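 Cells are plated at 2500 per well and rested 5 hr at 37 C. Compounds are added and incubated 40 hr at 37 C. CellTiter-Glo reagent is added for 30 min at room temperature before luminescence is read.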
Assay [11] in a line: qHTS Assay for Identification of Small Molecule Inducers of Hypoxia Response (AID 2120; active means well fitted curve in the direction sought with a large enough effect in the signal ratio, with a control signal flat, not every such curve was filed as active; the % refers to the signal ratio; further: 0% is about no effect). The method, boiled down:
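Cell-based qHTS for reporter induction: hypoxia response element controlled beta-lactamase in ME-180 cells. Compounds incubated 17 h at 37 degrees C; activity from blue/green (460/530 nm) ratio, inducers ranked by AC50.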
A general note: Quantitative high-throughput screening tests each substance at several concentrations.

The target in assay [12] is Estrogen receptor (Homo sapiens) (UniProt P03372). In words: qHTS assay for small molecule antagonists of estrogen receptor alpha signaling (AID 588513; active means well fitted curve in the direction sought with a large enough effect in the signal ratio, with a control signal flat, not every such curve was filed as active; the % refers to the signal ratio; further: on the % scale 0 is the no-effect control and ±100 the full control effect). The method, boiled down:
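Beta-lactamase reporter, antagonist mode, HEK 293 GripTite cells; 0.5nM E2 stimulus, 18 h, 37 C; CCF4 dye 2 h RT; fluorescence. IC50 and efficacy from Hill fits, normalized to E2 and DMSO.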

Assay [13] shares this target. As to the kind of experiment: qHTS assay for small molecule agonists of estrogen receptor alpha signaling (AID 588514; calls by dose curve;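 further: 0% = vehicle only and 100% = reference agonist; nearly all actives have a fitted effect of over 70% in size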). In short, it runs like this: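 Efficacy is expressed against 20 nM 17-beta-estradiol (100%) and DMSO basal (0%); EC50 from Hill equation. Assay: beta-lactamase reporter in ER-alpha-UAS-bla HEK 293 cells, 18 h compound incubation, CCF4 detection.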

Assay [14] addresses Bile acid receptor (Homo sapiens) (UniProt Q96RI1). As to the kind of experiment: qHTS assay for small molecule antagonists of farnesoid X receptor signaling (AID 588526; calls by dose curve; further: on the % scale 0 is the no-effect control and ±100 the full control effect). The method, boiled down: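 Beta-lactamase reporter antagonist mode: HEK293T FXR-UAS-bla cells, titrated compound, CDCA stimulation, 16 h 37 C, CCF4 dye 2 h RT. Data normalized to CDCA 50 uM and DMSO; Hill-fit IC50.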

Assay [15] has as its target Peroxisome proliferator-activated receptor delta (Homo sapiens) (UniProt Q03181). In words: qHTS assay for small molecule agonists of peroxisome proliferator-activated receptor delta signaling (AID 588534; calls by dose curve;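 further: 0% = DMSO basal wells and 100% = positive control agonist at 10 µM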). In short, it runs like this:
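Agonist-mode qHTS; reporter cells, 5 hrs 37 C pre-incubation; compound titration, 18 hrs 37 C; CCF4 dye, 2 hrs RT; fluorescence read. EC50/efficacy via Hill fit.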

The nature of assay [16]: qHTS assay for small molecule antagonists of peroxisome proliferator-activated receptor delta signaling (AID 588535; active means well fitted inhibition curve with a large enough effect in the signal ratio, with a control signal flat, not every such curve was filed as active; the % refers to the signal ratio;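 on max response: cells co-treated with a PPAR-delta agonist as stimulator during compound exposure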). The following applies: HEK293T PPARd-UAS-bla, beta-lactamase FRET ratio, 18 h; 460 nm channel. In short, it runs like this: (§1)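 Titrations were run on PPAR-delta-UAS-bla HEK293T cells in charcoal/dextran-stripped serum, incubated 18 h at 37 C. CCF4 fluorescence (460/530 nm) after 2 h RT; Hill equation yields IC50 and maximal response.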

For assay [17], the target named is Peroxisome proliferator-activated receptor delta (Homo sapiens) (UniProt Q03181). The description is as above. In short, it runs like this:
as §1

For assay [18], the target named is Peroxisome proliferator-activated receptor gamma (Homo sapiens) (UniProt P37231). In words: qHTS assay for small molecule agonists of peroxisome proliferator-activated receptor gamma signaling (AID 588536; active means well fitted curve in the direction sought with a large enough effect in the signal ratio, with a control signal flat, not every such curve was filed as active; the % refers to the signal ratio;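 further: 0% = DMSO basal wells and 100% = rosiglitazone at 2 µM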). The method, boiled down: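 This is an agonist-mode beta-lactamase reporter assay in HEK293 PPAR-gamma-UAS-bla cells with 1% charcoal/dextran FBS. Compound titrations ran 16 h at 37 C before CCF4 detection. EC50 and efficacy are Hill fits scaled to 2 uM rosiglitazone (100%) and DMSO basal.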

A short description of assay [19]: qHTS assay for small molecule agonists of retinoid X receptor alpha signaling (AID 588544; calls by dose curve). To be noted: HEK293T RXRa-UAS-bla, beta-lactamase reporter, 18 h; 530 nm emission.
Assay [20] concerns the target Retinoic acid receptor RXR-alpha (Homo sapiens) (UniProt P19793). Described as above.
Assay [21] addresses Thyroid hormone receptor beta (Homo sapiens) (UniProt P10828). As to the kind of experiment: qHTS assay for small molecule agonists of thyroid hormone receptor beta signaling (AID 588545; calls by dose curve;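 further: 0% = DMSO only and 100% = 10 nM T3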). The method, boiled down: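 Compounds were tested as agonists in TR-UAS-bla-GripTite HEK 293 cells. After 18 hrs at 37 C, CCF4 substrate was added and fluorescence read after 2 hrs at room temperature.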

Assay [22] can be described thus: qHTS assay for small molecule antagonists of retinoid X receptor alpha signaling (AID 588546; active means well fitted inhibition curve with a large enough effect in the signal ratio, with a control signal flat, not every such curve was filed as active; the % refers to the signal ratio;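 further: cells stimulated with 9-cis-retinoic acid as agonist; on the % scale 0 is the no-effect control and ±100 the full control effect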). The following applies: HEK293T RXRa-UAS-bla, beta-lactamase ratio, antagonist mode; measured here: W530 green channel, cytotoxicity proxy. The method, boiled down:
(§2)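 Beta-lactamase reporter inhibition, read as CCF4 fluorescence ratio (ex 405, em 460/530 nm) after 2 h at RT. HEK293T UAS-bla cells, 2500/well, were stimulated with 9-cis-RA at 500 or 100 nM final alongside test compound for 18 h at 37 C.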

Assay [23] addresses Retinoic acid receptor RXR-alpha (Homo sapiens) (UniProt P19793). The description is as above. The following applies: HEK293T RXRa-UAS-bla, beta-lactamase ratio, antagonist mode. The method, boiled down:
as §2

SMILES strings stand for the structures. Where “and” joins values, the source holds several entries; their conditions need not be identical. Equal entries are not always repeated. Records with an inconclusive call do not appear. Calls of active or inactive are those of the source. Unless noted, the call rests on the fitted dose curve; in most records, active means well fitted cell-killing curve with a large enough effect; inconclusive means small, poorly fitted or top-dose-only effect; inactive means flat fitted curve, though single readings scatter.

The source of these data is PubChem BioAssay (NCATS).

Sequence of Peroxisome proliferator-activated receptor delta (Homo sapiens) (Q03181 whole entry, looked up): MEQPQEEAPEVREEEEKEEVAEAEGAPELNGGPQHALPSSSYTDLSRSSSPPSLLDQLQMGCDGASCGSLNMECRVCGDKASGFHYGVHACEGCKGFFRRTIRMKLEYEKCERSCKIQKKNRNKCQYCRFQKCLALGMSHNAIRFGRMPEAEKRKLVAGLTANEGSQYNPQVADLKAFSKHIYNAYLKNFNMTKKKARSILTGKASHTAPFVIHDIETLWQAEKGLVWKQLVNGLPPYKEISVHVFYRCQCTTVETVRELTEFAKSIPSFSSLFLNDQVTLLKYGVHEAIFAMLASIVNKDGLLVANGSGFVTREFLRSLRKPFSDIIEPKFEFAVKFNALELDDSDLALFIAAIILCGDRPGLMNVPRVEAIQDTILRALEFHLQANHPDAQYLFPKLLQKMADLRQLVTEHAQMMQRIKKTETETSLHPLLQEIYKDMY
Sequence of Retinoic acid receptor RXR-alpha (Homo sapiens) (P19793 whole entry, looked up): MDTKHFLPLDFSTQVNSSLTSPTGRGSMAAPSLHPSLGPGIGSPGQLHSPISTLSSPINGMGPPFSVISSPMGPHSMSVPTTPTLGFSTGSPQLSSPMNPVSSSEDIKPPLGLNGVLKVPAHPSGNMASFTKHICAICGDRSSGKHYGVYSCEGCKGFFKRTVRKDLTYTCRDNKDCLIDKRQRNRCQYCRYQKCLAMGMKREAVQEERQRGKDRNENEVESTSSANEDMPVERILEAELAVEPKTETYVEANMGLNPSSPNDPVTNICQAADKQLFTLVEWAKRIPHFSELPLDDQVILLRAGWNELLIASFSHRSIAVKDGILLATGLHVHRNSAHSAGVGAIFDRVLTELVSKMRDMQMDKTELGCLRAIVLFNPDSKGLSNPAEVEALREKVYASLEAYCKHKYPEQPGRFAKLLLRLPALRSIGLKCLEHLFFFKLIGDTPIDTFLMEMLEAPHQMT
Sequence of Estrogen receptor (Homo sapiens) (P03372 whole entry, looked up): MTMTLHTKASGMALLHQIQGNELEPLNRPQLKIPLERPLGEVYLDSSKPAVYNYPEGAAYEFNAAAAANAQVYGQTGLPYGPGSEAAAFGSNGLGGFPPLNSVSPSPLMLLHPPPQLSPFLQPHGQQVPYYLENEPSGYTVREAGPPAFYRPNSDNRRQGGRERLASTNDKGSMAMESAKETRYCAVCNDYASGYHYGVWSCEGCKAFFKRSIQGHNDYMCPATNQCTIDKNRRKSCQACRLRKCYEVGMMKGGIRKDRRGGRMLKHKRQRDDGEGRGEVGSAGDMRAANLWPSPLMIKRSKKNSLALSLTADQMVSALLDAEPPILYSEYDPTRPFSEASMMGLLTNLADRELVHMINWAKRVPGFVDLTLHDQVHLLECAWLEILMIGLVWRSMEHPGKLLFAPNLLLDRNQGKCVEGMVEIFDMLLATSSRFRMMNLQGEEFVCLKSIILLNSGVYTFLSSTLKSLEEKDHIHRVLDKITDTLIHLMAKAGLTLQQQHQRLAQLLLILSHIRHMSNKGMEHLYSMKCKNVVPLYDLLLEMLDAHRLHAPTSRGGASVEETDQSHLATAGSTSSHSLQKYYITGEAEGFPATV
Sequence of Peroxisome proliferator-activated receptor gamma (Homo sapiens) (P37231 whole entry, looked up): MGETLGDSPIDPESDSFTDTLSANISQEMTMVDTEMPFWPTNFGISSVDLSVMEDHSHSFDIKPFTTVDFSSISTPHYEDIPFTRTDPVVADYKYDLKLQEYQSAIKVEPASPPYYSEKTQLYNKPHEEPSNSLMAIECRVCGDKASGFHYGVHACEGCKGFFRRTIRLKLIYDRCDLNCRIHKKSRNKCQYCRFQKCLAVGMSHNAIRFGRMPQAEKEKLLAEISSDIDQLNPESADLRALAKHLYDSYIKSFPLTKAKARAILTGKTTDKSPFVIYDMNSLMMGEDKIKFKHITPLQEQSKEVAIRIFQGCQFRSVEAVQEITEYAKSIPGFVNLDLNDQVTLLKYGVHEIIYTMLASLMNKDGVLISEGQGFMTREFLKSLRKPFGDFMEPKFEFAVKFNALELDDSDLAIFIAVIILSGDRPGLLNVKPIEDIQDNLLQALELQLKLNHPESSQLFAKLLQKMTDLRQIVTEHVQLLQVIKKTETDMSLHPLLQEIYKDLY
Sequence of Thyroid hormone receptor beta (Homo sapiens) (P10828 whole entry, looked up): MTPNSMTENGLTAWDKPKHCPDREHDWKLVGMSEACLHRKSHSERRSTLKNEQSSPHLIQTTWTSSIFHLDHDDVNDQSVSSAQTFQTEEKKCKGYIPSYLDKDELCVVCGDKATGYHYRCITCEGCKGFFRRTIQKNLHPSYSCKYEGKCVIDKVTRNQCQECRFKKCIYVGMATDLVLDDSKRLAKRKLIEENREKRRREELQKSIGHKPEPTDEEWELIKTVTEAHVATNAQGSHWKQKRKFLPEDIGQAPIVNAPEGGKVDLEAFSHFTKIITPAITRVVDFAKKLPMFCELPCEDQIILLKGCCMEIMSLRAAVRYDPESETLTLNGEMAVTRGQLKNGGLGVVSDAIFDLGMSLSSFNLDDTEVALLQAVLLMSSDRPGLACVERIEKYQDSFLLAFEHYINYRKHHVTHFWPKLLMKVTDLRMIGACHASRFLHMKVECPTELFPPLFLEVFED
Sequence of Bile acid receptor (Homo sapiens) (Q96RI1 whole entry, looked up): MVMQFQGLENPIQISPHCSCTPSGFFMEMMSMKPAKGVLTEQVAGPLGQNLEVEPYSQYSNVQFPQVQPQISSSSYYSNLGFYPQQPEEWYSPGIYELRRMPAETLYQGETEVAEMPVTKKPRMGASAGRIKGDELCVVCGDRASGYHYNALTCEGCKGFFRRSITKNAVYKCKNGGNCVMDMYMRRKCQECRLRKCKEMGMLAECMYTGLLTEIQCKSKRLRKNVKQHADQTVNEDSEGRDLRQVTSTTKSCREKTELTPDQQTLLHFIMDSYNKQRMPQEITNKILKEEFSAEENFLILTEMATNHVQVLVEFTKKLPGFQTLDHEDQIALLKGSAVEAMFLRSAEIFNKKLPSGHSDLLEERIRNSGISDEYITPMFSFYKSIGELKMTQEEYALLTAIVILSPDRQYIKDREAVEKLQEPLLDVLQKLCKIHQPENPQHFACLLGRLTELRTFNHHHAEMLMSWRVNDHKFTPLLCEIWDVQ

In the case of `CCCOC(=O)c1ccccc1C(=O)OCCC`, the Potency entry in [1], in assay [2], in assay [3], in assay [4], in [5] and in assay [6] was “inactive” throughout. The Potency result in assay [7], in assay [8], in [9], in [10], in assay [12] and in assay [13] was “inactive” throughout. Also, the Potency entry in assay [17] and in assay [20] was “inactive” each time. Further, the molecule was called inactive in assay [11], in [14], in [15], in assay [18] and in assay [21]. Besides, the max response is 2.17% in assay [16]; 8.06% and -8.01% in assay [19]; 3.93% and -2.34% in assay [22]; -20.7% (inactive) and -19.5% (inactive) in [23].
